HIF-2a block: blocks HIF-2a reporter activity; 786-0 RCC cells HIF-2a reporter, luciferase luminescence, overnight; 0.72% of 360,000 active; inhibition, % at 18.8 µM;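 active = inhibition of the luminescence signal of 40% or more relative to plate controls, in a single-dose primary screen at 18.75 µM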
Shn3 inh set2: reduces Shn3 3'UTR luciferase signal in osteoblasts; AID 588674; 0.52% of 360,000 active; Clone20 osteoblast Shn3 3'UTR firefly luciferase, 24 h; inhibition, % at 12.5 µM;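 active = mean inhibition of at least 75% with every replicate also reaching 75%; inconclusive = mean inhibition at least 75% but some replicate below; inactive = mean inhibition below 75%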
LMP1 NFkB inh: Epstein-Barr LMP1 NF-kappaB reporter inhibition; LMP1-induced NF-kappaB luciferase reporter cells, luminescence; inhibition, % at 12.5 µM; 0.69% of 350,000 active; AID 504558; in the data active = inhibition above about 41%; inconclusive = no clear call, values can overlap the other calls
TRPM1 prom inh: reduces MITF-dependent TRPM1 promoter luciferase signal; SK-MEL-5 TRPM1 promoter luciferase, 24 h; inhibition, % at 12.5 µM; 0.83% of 330,000 active;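 active = mean inhibition across replicates of 60% or more, whatever share of single replicates reaches that level; inconclusive = some that reach 60%, reason not given; inactive = mean inhibition across replicates below 60%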
PAX8 reporter: lowers PAX8-driven luciferase in RMG-I cells; inhibition, % at 12.6 µM; RMG-I TPO-luciferase reporter, SteadyGlo, 24 h; 1.2% of 360,000 active;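 active = mean replicate inhibition at least 60% with every replicate also reaching 60%; inconclusive = only one of the two criteria is met; inactive = mean below 60% and not all replicates reaching 60%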;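 also: luciferase light reporting Pax8 driven TPO promoter activity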
Peg3 promoter: Peg3 promoter activity inhibition. inhibition, % at 20 µM. 1.7% of 360,000 active. HeLa PEG-Prom luciferase reporter, luminescence, overnight. AID 588405;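 active = inhibition of at least 50% at 20 µM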
A number is an active result; . = inactive; ? = inconclusive; / = no result shown; ! = not confirmed by another sample. Most compounds without a hit are left out; they make up all but 2.8% or so of the library.

SMILES	HIF-2a block	Shn3 inh set2	LMP1 NFkB inh	TRPM1 prom inh	PAX8 reporter	Peg3 promoter
COc1ccccc1-c1ccc2c(c1)[C@H]1[C@H](CCN1S(=O)(=O)c1ccccc1F)[C@@H](CO)N2	/	/	/	/	.	/
CCNC(=S)/N=C(\N)Nc1nc(C)c2cc(C)ccc2n1	.	.	.	.	.	.
CN(C)c1ccc2c(c1)[C@H]1C[C@@H](CC(=O)NCc3ccc4c(c3)OCO4)O[C@@H](CO)[C@H]1O2	/	/	/	/	.	/
O=C1C(=O)N(c2nccs2)C(c2ccccc2)/C1=C(\O)c1ccc2c(c1)OCCO2 (stereo not given)	.	.	.	67	/	.
CCOC(=O)/C(=C\c1ccc(OC(F)F)cc1)C1=Nn2c(nnc2-c2ccc(Cl)cc2)SC1	97	95	.	99	/	103
Oc1c(C(c2ccccc2Cl)N2CCCC2)ccc2cccnc12 (stereo not given)	.	86.6	.	74.8	.	.
Cc1ccccc1-c1ccc([C@@H]2[C@@H](CO)N3CCCCN(C(=O)NC4CCCC4)C[C@H]23)cc1	/	/	/	/	82.0	/
Cc1cccnc1NCc1ccc(O)c2ncccc12	.	.	.	.	.	.
CC(C)(C)c1nc2c(s1)CCc1onc(-c3ccc(Br)cc3)c1-2	.	.	43	.	.	.
Cc1c(N=C2C=CC(=O)c3ccccc32)c(=O)n(-c2ccccc2)n1C	.	.	.	70.9	.	.
COc1cc(/C=C/c2cccc[n+]2C)ccc1OCC(=O)Nc1ccccc1C	.	.	.	.	.	.
Cc1ccc(-n2c(-c3ccc(Br)cc3)c[n+]3c2CCc2ccc4cccnc4c2-3)cc1	.	91	.	98	/	64
CCCc1nc(SCc2cccnc2)c2c(=O)n(C)c(=O)n(C)c2n1	.	.	.	.	.	.
O=C1N=C(N2CCN(c3cccc4ccccc34)CC2)S/C1=C/c1cccs1	.	.	77.5	.	/	.
C=CC[C@@H](CC(=O)N(CCO)Cc1ccccc1)C(=O)N[C@H](COC(=O)[C@@H](CC=C)Cc1ccc(F)cc1)Cc1ccccc1	.	.	.	.	.	.
Cc1ccc(-n2cc(CN3CCC(CO)(Cc4cccc(C(F)(F)F)c4)CC3)cn2)cc1	.	.	.	.	.	108
COc1ccc(NC(=S)/N=C(\N)Nc2nc(C)c3ccc(C)cc3n2)cc1	.	.	.	.	.	53
CCC(=O)N/N=C/c1ccc(-c2ccc([N+](=O)[O-])cc2)o1	.	.	.	.	.	.
C[C@@H]1CN([C@H](C)CO)C(=O)c2cccc(NS(=O)(=O)c3cn(C)cn3)c2O[C@@H]1CN(C)CC1CCCCC1	/	/	/	/	.	/
COc1ccc2nc(N=NC3=C(O)CC(C)(C)CC3=O)sc2c1	.	.	.	64	.	.
CCCc1cn(CC[C@H]2CC[C@H](NC(=O)C3CCCC3)[C@H](CO)O2)nn1	/	/	/	/	.	/
CS(=O)(=O)Nc1ccc2c(c1)[C@@H]1C[C@@H](CC(=O)NCc3ccc(Oc4ccccc4)cc3)O[C@@H](CO)[C@@H]1O2	/	/	/	/	84.1	/
N/C(=N\OC(=O)c1ccc(=O)n(Cc2ccccc2)c1)c1ccccn1	.	.	.	.	.	.
CC[C@@H](C)[C@@H]1CN([C@@H](CN2CCC[C@H]2CN2C(N)=NC[C@H]2C(C)C)C(C)C)C(=N)N1CCCC1CCCC1	.	.	.	.	84	.
COCC(=O)N1C[C@H](C)[C@@H](OC)CN(C)C(=O)c2ccc(NS(C)(=O)=O)cc2OC[C@H]1C	/	/	/	/	.	/
SMILES	HIF-2a block	Shn3 inh set2	LMP1 NFkB inh	TRPM1 prom inh	PAX8 reporter	Peg3 promoter
CC(C)CNC(=O)c1c(N)n(/N=C/c2ccccn2)c2nc3ccccc3nc12	.	.	.	.	.	54
C/C(=N\NC(=O)c1nn(C)cc1Br)c1ccc(NC(=O)c2ccncc2)cc1	.	.	.	.	87	.
COc1ccc2nc(N=Nc3ccc(O)c4ccccc34)sc2c1	.	?	.	75	.	.
COc1ccc(-c2nn(-c3ccccc3)cc2/C=C/C(=O)N2CCN(c3ccccn3)CC2)cc1	.	.	.	.	.	52.0
CC(C)Cc1nc2oc3c(NCC4CCCO4)ncnc3c2c2c1CCC2 (stereo not given)	.	.	.	.	82	61
Fc1ccc(-c2ccc(C3[C@@H]4CN(Cc5nccs5)C[C@H]3N4)cc2)cc1 (stereo not given in full)	/	/	/	/	62.9!	/
Cc1ccccc1-c1nc(SCc2cccnc2)c2c(=O)n(C)c(=O)n(C)c2n1	.	.	.	.	.	64.2
CC(=NNC(=O)c1ccncc1)c1ccccc1Cl	.	.	.	.	.	.
CCOc1ccc(N(CC(=O)Nc2ccccc2OCC)S(=O)(=O)c2c(C)noc2C)cc1	.	.	.	65	80	.
Cc1nc2cc(N3CCOCC3)c(NC(=O)C3CC3)cc2c(=O)n1Cc1ccccc1	.	.	.	.	/	.
COc1ccc(NC(=O)N(C)C[C@H]2OCCCC[C@@H](C)Oc3ccc(NC(=O)Nc4ccc(C(F)(F)F)cc4)cc3C(=O)N([C@@H](C)CO)C[C@@H]2C)cc1	/	/	/	/	77	/
CC(Cc1cccs1)NC(=O)Nc1ccc(F)cc1 (stereo not given)	.	89	.	.	/	.
C[C@H](O)C#Cc1cnc2c(c1)C(=O)N([C@H](C)CO)C[C@H](C)[C@H](CN(C)Cc1ccc(-c3ccccc3)cc1)O2	/	/	/	/	87	/
CC(=O)Nc1cccc(-c2ccnc3c2CC(C)(C(=O)Nc2cccc(Oc4ccccc4)c2)O3)c1 (stereo not given)	.	.	/	/	64	.
C[C@H]1CN([C@@H](C)CO)C(=O)c2cccc(NS(=O)(=O)c3cccs3)c2O[C@@H]1CN(C)Cc1ccccc1	/	/	/	/	.	/
CCCn1c(C)cc(C(=O)COc2ccc(C)nc2[N+](=O)[O-])c1C	.	.	.	.	.	.
Cc1ccsc1-c1nc(CSCC(=O)N2CCN(c3ccccc3)CC2)c(C)o1	.	.	81	.	/	.
CC(C)(C)C1CCC(CN2C(Nc3ccccc3)=NC[C@@H]2Cc2ccccc2)CC1 (stereo not given in full)	.	.	.	95	.	95
Cc1ccc(S(=O)(=O)Nc2cccc3c2O[C@@H](CN(C)S(=O)(=O)c2ccccc2)[C@@H](C)CN([C@H](C)CO)C3=O)cc1	/	/	/	/	.	/
CCC(C)N(CCNC(=O)c1ccc2c(c1)NC(=O)c1ccccc1S2)C1CCCCC1 (stereo not given)	.	.	.	.	.	76
CC(C)C(=O)Nc1cccc(COc2ccc(CN(Cc3ccccc3)C(=O)OC(C)(C)C)cc2)c1	.	.	.	.	72	.
CC(C)NC(=O)Nc1cccc2c1O[C@@H](CN(C)S(=O)(=O)c1ccc(Cl)cc1)[C@@H](C)CN([C@H](C)CO)C2=O	/	/	/	/	.	/
NC(c1csc(Nc2nncc3ccccc23)n1)c1ccccc1Cl (stereo not given)	.	.	/	/	.	.
O=C(O)c1cn2c3c(ccc(Cl)c3c1=O)OCC2	.	.	51	.	.	.
O=C(CN(Cc1ccccc1)C(=O)CNS(=O)(=O)c1ccccc1)NCc1ccco1	.	.	.	.	.	.
C[C@@H]1CCCCO[C@H](CN(C)S(=O)(=O)c2ccccc2)[C@H](C)CN([C@H](C)CO)C(=O)c2cc(NS(=O)(=O)c3ccc(Cl)cc3)ccc2O1	/	/	/	/	.	/
CC(=O)N/C(=C\c1ccccc1)C(=O)OCC(=O)NC1CCCC1	.	.	.	.	150	.
O=C(OCc1ccccc1)c1cccc(-c2nnc(-c3ccccc3)o2)c1	.	.	.	.	/	.
